Test results taken from PubChem BioAssay AID1159580 (chemical genetic matrix, 2015).
Where “and” joins values, the source holds several entries; their conditions need not be identical. Equal values may be shown once. The whole screen tested about 5,500 compounds, of which about 2,000 (36%) were called active. Inconclusive results (about 18%) are left out. No stated cut-off is given here; in the data, active means normalized growth mostly below about 0.91 (no sharp cut-off); inconclusive means no clear call, values can overlap the other calls; inactive means mostly above about 0.92. This is one part of the list.

Experiment: chemical genetic growth profiling, strain panel (AID 1159580);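 further: tested at 20 µM; growth read once vehicle control cultures reached saturation at 30 °C; 1 = growth at the plate median or of vehicle wells; lower values mean less growth of the strain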
Details: S. cerevisiae deletion strains, growth OD
[1] = locus YAL013W, strain DEP1, hits give low values
[2] = locus YMR307W, strain GAS1, hits give low values
[3] = locus YNL128W, strain TEP1, hits give low values

Measured: normalized growth

NO
inactive: [1] 0.994 | locus YAL040C, strain CLN3, hits give low values 0.946 | locus YCL061C, strain MRC1 (second series), hits give low values 1.01 | locus YDR363W, strain ESC2, hits give low values 0.997 | locus YER002W, strain NOP16, hits give low values 1.01 | locus YGR229C, strain SMI1, hits give low values 1.1 | locus YJR075W, strain HOC1, hits give low values 1.02 | locus YMR263W, strain SAP30, hits give low values 1.01 | [2] 1.02 | [3] 0.998 | locus YNL153C, strain GIM3, hits give low values 0.988 | locus YNL175C, strain NOP13, hits give low values 1.01 | locus YNL197C, strain WHI3, hits give low values 0.976 | locus YNL224C, strain SQS1, hits give low values 1 | locus YOR083W, strain WHI5 (second series), hits give low values 0.946 | locus YPL055C, strain LGE1, hits give low values 1.01 | locus YPL241C, strain CIN2, hits give low values 1

COC(=O)C[C@H]1C(C)(C)C(=O)[C@@H]2CC3C4=CC(=O)O[C@@H](c5ccoc5)[C@]4(C)CCC3[C@@]1(C)C2=O (stereo not given in full)
inactive: [1] 0.98 | locus YAL021C, strain ccr4, hits give low values 0.967 | locus YAL026C, strain drs2, hits give low values 0.969 | locus YAL030W, strain snc1, hits give low values 0.979 | locus YBL061C, strain skt5, hits give low values 0.985 | locus YBR009C, strain hhf1, hits give low values 0.985 | locus YBR021W, strain FUR4, hits give low values 0.998 | locus YBR023C, strain chs3, hits give low values 0.99 | locus YBR171W, strain sec66, hits give low values 0.995 | locus YBR229C, strain ROT2, hits give low values 0.944 | locus YBR231C, strain swc5, hits give low values 0.998 | locus YBR279W, strain paf1, hits give low values 0.996 | locus YCL011C, strain gbp2, hits give low values 0.988 | locus YCL016C, strain dcc1, hits give low values 0.989 | locus YCL029C, strain bik1, hits give low values 0.973 | locus YCL061C, strain MRC1, hits give low values 0.976 | locus YCL069W, strain vba3, hits give low values 0.99 | locus YCR088W, strain abp1, hits give low values 0.98 | locus YDL005C, strain med2, hits give low values 0.978 | locus YDL035C, strain GPR1, hits give low values 0.959 | locus YDL040C, strain nat1, hits give low values 0.99 | locus YDL074C, strain BRE1, hits give low values 0.954 | locus YDL101C, strain DUN1, hits give low values 0.987 | locus YDL185W, strain tfp1, hits give low values 0.954 | locus YDL192W, strain arf1, hits give low values 0.985 | locus YDR001C, strain nth1, hits give low values 0.975 | locus YDR069C, strain doa4, hits give low values 0.977 | locus YDR101C, strain arx1, hits give low values 0.985 | locus YDR137W, strain rgp1, hits give low values 0.947 | locus YDR159W, strain sac3, hits give low values 0.97 | locus YDR162C, strain NBP2, hits give low values 0.96 | locus YDR195W, strain ref2 0.972 | locus YDR297W, strain sur2, hits give low values 1.05 | locus YDR318W, strain mcm21, hits give low values 0.98 | locus YDR334W, strain swr1, hits give low values 0.972 | locus YDR335W, strain msn5, hits give low values 0.983 | locus YDR388W, hits give low values 0.988 | locus YDR392W, strain spt3, hits give low values 0.993 | locus YDR502C, strain sam2, hits give low values 0.995 | locus YEL003W, strain gim4, hits give low values 0.989 | locus YEL037C, strain rad23, hits give low values 0.985 | locus YEL061C, strain CIN8 (second series), hits give low values 0.982 | locus YEL061C, strain CIN8, hits give low values 0.978 | locus YER015W, strain faa2, hits give low values 0.999 | locus YER016W, strain bim1, hits give low values 0.985 | locus YER110C, hits give low values 0.964 | locus YER111C, strain swi4, hits give low values 0.978 | locus YER155C, strain BEM2 (second series), hits give low values 0.978 | locus YER155C, strain BEM2, hits give low values 0.995 | locus YER167W, strain BCK2, hits give low values 0.978 | locus YFR010W, strain ubp6, hits give low values 0.964 | locus YGL078C, strain dbp3, hits give low values 0.97 | locus YGL086W, strain mad1, hits give low values 0.975 | locus YGL167C, strain pmr1, hits give low values 0.977 | locus YGL173C, strain kem1, hits give low values 0.982 | locus YGL227W, strain vid30, hits give low values 0.99 | locus YGL240W, strain doc1, hits give low values 1 | locus YGL248W, strain PDE1, hits give low values 0.971 | locus YGL253W, strain hxk2, hits give low values 0.98 | locus YGR135W, strain pre9, hits give low values 1.04 | locus YGR252W, strain gcn5, hits give low values 1.04 | locus YHR013C, strain ard1, hits give low values 0.983 | locus YHR027C, strain rpn1, hits give low values 0.979 | locus YHR030C, strain SLT2, hits give low values 0.979 and 0.991 | locus YHR079C, strain IRE1 (second series), hits give low values 0.969 | locus YHR079C, strain IRE1, hits give low values 0.979 | locus YHR094C, strain hxt1, hits give low values 0.97 | locus YHR129C, strain ARP1, hits give low values 0.987 | locus YHR142W, strain chs7, hits give low values 0.983 | locus YHR200W, strain rpn10, hits give low values 0.981 | locus YIL066C, strain RNR3, hits give low values 0.952 | locus YIL073C, strain SPO22, hits give low values 0.957 | locus YIL125W, strain kgd1, hits give low values 0.982 | locus YIR030C, strain dcg1, hits give low values 0.985 | locus YJL092W, strain hpr5, hits give low values 0.981 | locus YJL095W, strain BCK1 (second series), hits give low values 0.983 | locus YJL095W, strain BCK1, hits give low values 1.01 and 0.983 | locus YJL115W, strain asf1, hits give low values 0.964 | locus YJL129C, strain trk1, hits give low values 0.965 | locus YJL134W, strain LCB3, hits give low values 0.97 | locus YJL154C, strain vps35, hits give low values 0.99 | locus YJL164C, strain tpk1, hits give low values 0.988 | locus YJL166W, strain qcr8, hits give low values 0.989 | locus YJL168C, strain set2, hits give low values 0.991 | locus YJL187C, strain SWE1 (second series), hits give low values 0.993 | locus YJL187C, strain SWE1, hits give low values 0.998 | locus YJR066W, strain TOR1, hits give low values 0.943 | locus YKL009W, strain mrt4, hits give low values 0.956 | locus YKL068W, hits give low values 0.979 | locus YKL085W, strain MDH1 (second series), hits give low values 0.986 | locus YKL085W, strain MDH1, hits give low values 0.986 | locus YKL160W, strain elf1, hits give low values 0.992 | locus YKL190W, strain CNB1, hits give low values 0.98 | locus YKR001C, strain vps1, hits give low values 0.979 | locus YKR026C, strain gcn3, hits give low values 0.984 | locus YKR091W, strain srl3, hits give low values 0.984 | locus YLL001W, strain dnm1, hits give low values 0.979 | locus YLL026W, hits give low values 0.982 | locus YLL041C, strain sdh2, hits give low values 0.978 | locus YLR027C, strain aat2, hits give low values 1 | locus YLR039C, strain RIC1, hits give low values 0.902 | locus YLR058C, strain SHM2, hits give low values 0.961 | locus YLR102C, strain apc9, hits give low values 0.979 | locus YLR113W, strain HOG1, hits give low values 1 | locus YLR221C, strain rsa3, hits give low values 0.992 | locus YLR258W, strain gsy2, hits give low values 0.981 | locus YLR262C, strain YPT6 (second series), hits give low values 0.982 | locus YLR262C, strain YPT6, hits give low values 0.916 | locus YLR268W, strain sec22, hits give low values 0.997 | locus YLR320W, strain mms22, hits give low values 0.982 | locus YLR330W, strain CHS5, hits give low values 0.983 | locus YLR342W, strain FKS1 (second series), hits give low values 1.02 | locus YLR342W, strain FKS1, hits give low values 0.99 | locus YLR357W, strain rsc2, hits give low values 0.977 | locus YLR370C, strain arc18, hits give low values 0.987 | locus YLR371W, strain rom2, hits give low values 0.981 | locus YLR384C, strain iki3, hits give low values 0.983 | locus YLR418C, strain cdc73, hits give low values 1 | locus YML016C, strain PPZ1, hits give low values 0.978 | locus YML032C, strain rad52, hits give low values 0.945 | locus YML120C, strain ndi1, hits give low values 0.992 | locus YML124C, strain tub3, hits give low values 0.994 | locus YMR058W, strain fet3, hits give low values 0.969 | locus YMR078C, strain ctf18, hits give low values 0.958 | locus YMR125W, strain sto1, hits give low values 0.973 | locus YMR129W, hits give low values 0.993 | locus YMR205C, strain PFK2, hits give low values 0.977 | locus YMR223W, strain ubp8, hits give low values 1 | locus YMR231W, strain pep5, hits give low values 0.968 | [2] 1.01 | locus YNL067W, strain RPL9B, hits give low values 1.01 | locus YNL071W, strain lat1, hits give low values 0.979 | [3] 0.945 | locus YNL183C, strain NPR1, hits give low values 0.972 | locus YNL209W, strain ssb2, hits give low values 0.989 | locus YNL233W, strain BNI4, hits give low values 1.02 | locus YNL248C, strain rpa49, hits give low values 0.967 | locus YNL250W, strain rad50, hits give low values 0.98 | locus YNL271C, strain bni1, hits give low values 0.976 | locus YNL298W, strain CLA4, hits give low values 0.962 | locus YNL307C, strain MCK1, hits give low values 0.978 | locus YNL322C, strain KRE1 (second series), hits give low values 0.995 | locus YNL322C, strain KRE1, hits give low values 0.981 | locus YNR049C, strain mso1, hits give low values 0.976 | locus YNR052C, strain pop2, hits give low values 0.989 | locus YOL006C, strain TOP1, hits give low values 0.934 | locus YOL012C, strain htz1 0.856 | locus YOL147C, strain pex11, hits give low values 0.969 | locus YOR001W, strain rrp6, hits give low values 0.962 | locus YOR061W, strain CKA2, hits give low values 0.964 | locus YOR069W, strain VPS5, hits give low values 0.988 | locus YOR070C, strain gyp1, hits give low values 0.982 | locus YOR080W, strain dia2, hits give low values 0.983 | locus YOR083W, strain WHI5, hits give low values 0.989 | locus YOR106W, strain vam3, hits give low values 0.99 | locus YOR136W, strain idh2, hits give low values 0.971 | locus YOR144C, strain elg1, hits give low values 0.996 | locus YOR184W, strain ser1, hits give low values 0.948 | locus YOR231W, strain MKK1, hits give low values 0.984 | locus YOR265W, strain rbl2, hits give low values 0.986 | locus YOR270C, strain vph1, hits give low values 0.925 | locus YOR290C, strain snf2, hits give low values 1 | locus YOR316C, strain cot1, hits give low values 0.982 | locus YPL051W, strain arl3, hits give low values 1.03 | locus YPL078C, strain atp4, hits give low values 0.985 | locus YPL106C, strain sse1, hits give low values 0.994 | locus YPL240C, strain hsp82, hits give low values 0.984 | locus YPL256C, strain CLN2, hits give low values 0.967 | locus YPR119W, strain clb2, hits give low values 0.99 | locus YPR141C, strain kar3, hits give low values 0.988 | locus YPR163C, strain tif3, hits give low values 0.985 | locus YPR167C, strain met16, hits give low values 0.982 | strain wtn01, hits give low values 0.967
